The structures appear in SMILES notation. In all, about 110,000 compounds were measured (“z-score”: median about -0.1, highest 2% from about 2 on). The sample as a whole holds a higher share of the highest values than the screen did. Activity calls are given as the source filed them.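 The calls were made as follows: active = z-score in the third read window above 3 or below -3; inactive = the rest.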

For this test, the target named is Metabotropic glutamate receptor 8 (Rattus norvegicus) (UniProt P70579). The test can be described thus: rat mGluR8 modulators via GIRK flux, primary screen, cell-based, thallium flux, HTS (AID 488969). The following applies: HEK293 rat mGluR8, GIRK (G protein-gated inwardly rectifying potassium channel) thallium flux, FluoZin2; at 10 µM; stronger effect = higher value; submaximal glutamate (EC20) added with thallium.
Metabotropic glutamate receptor 8 (Rattus norvegicus), sequence (P70579 whole entry, looked up): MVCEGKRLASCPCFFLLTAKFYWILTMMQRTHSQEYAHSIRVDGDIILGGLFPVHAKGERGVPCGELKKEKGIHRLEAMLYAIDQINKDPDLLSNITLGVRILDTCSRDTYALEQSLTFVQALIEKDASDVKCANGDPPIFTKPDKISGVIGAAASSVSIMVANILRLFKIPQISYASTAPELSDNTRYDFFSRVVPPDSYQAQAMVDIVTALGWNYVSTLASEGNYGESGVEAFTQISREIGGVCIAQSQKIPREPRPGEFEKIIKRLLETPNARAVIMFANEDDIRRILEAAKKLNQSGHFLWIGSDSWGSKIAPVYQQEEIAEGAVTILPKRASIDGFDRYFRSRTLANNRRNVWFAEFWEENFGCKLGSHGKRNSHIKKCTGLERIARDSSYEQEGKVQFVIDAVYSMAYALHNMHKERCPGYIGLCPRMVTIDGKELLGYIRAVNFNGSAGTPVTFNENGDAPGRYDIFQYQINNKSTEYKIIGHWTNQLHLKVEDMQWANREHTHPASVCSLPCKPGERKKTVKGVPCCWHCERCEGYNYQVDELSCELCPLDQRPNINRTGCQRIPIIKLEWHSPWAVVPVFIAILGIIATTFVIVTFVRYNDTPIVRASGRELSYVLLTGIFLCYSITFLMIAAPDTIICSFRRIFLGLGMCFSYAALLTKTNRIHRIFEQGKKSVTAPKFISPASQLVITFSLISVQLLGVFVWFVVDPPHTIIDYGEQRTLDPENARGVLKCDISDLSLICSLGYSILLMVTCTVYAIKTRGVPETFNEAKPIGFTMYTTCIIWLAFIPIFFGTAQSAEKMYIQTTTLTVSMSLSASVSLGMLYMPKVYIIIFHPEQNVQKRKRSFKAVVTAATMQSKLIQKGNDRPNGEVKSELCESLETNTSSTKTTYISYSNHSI
As to `Cn1c(C(=O)NCCCN2CCc3ccccc3C2)cc2c(=O)n(C)c3ccccc3c21`, the z-score was 0.807. As to `COc1ccc(OCCNc2cc(N3CCCCC3)ccc2[N+](=O)[O-])cc1`, the z-score was -0.255. In the case of `O=C(NCCN1CCCC1)c1ccc(CS(=O)(=O)c2c(Cl)cccc2Cl)o1`, the z-score is -0.063.

Regarding `COc1ccc(OC(C)C(=O)N2CCC(C)CC2)cc1` (stereo not drawn), the z-score is 0.926.

In the case of `COc1ccccc1N1CCN(S(=O)(=O)c2ccccc2F)CC1`, the z-score is -0.52. As to `CCOCCc1nnc(NC(=O)c2cccs2)s1`, the z-score was -0.0424. Regarding `CCOC(=O)N1CCN(C(=O)CCCn2c(=S)[nH]c3ccccc3c2=O)CC1`, the z-score is -0.357. For the compound `Cc1cccc(NC(=O)c2sccc2-n2cccc2)c1C`, the z-score was -0.81. To `O=C(COc1ccc2c(c1)CCC2)N1CCN(c2cccc(C(F)(F)F)c2)CC1` belongs -0.0515; to `COc1ccc(C(=O)Cn2c(Br)nc3c2c(=O)n(C)c(=O)n3C)cc1OC`, -0.137. For `Cc1nc2c(C)cccc2cc1C(=O)N/N=C/c1cccnc1`, the z-score was -0.392. The same measure for `C=CCNc1nc(N2CCCC2)nc2ccccc12`: 2.37. To `CCOC(=O)C1CCN(c2c(Nc3ccc4c(c3)OCCO4)c(=O)c2=O)CC1` belongs -0.277; to `CN(Cc1ccccc1)C(=O)CCn1c(=O)oc2ccccc21`, 2.02. The same measure for `COc1ccc(NC(=O)[C@H](COCc2ccccc2)NC(=O)OC(C)(C)C)cc1`: 0.329; for `Nc1cc(=O)[nH]c(SCC(=O)Nc2cccc(Cl)c2)n1`: 0.151; for `Cc1ccccc1OCc1nc2ccccc2c(=O)n1/N=C/c1cccc([N+](=O)[O-])c1`: -0.0563. As to `CNS(=O)(=O)c1cccc(C(=O)OC2CCCCC2=O)c1` (stereo not drawn), the z-score is 2.06.

Take `CC1CCCCC12NC(=O)N(CC(=O)Nc1sc3c(c1C(N)=O)CCC3)C2=O` (stereo not drawn): the z-score worked out at 0.0207.

With `O=C(Nc1ncc(C(F)(F)F)cc1Cl)C1COc2ccccc2O1` (stereo not drawn), the z-score is -0.304. Consider `COc1ccc(C(=O)NC(=S)N2CCN(c3ccc([N+](=O)[O-])cc3)CC2)cc1`, for which the z-score is 0.274. In the case of `CCOC(=O)C1=c2s/c(=C\c3cccnc3)c(=O)n2C(N)=C(C(=O)OC)C1c1cccnc1` (stereo not drawn), the z-score was 0.984. For the compound `CCOC(=O)/C(=N\Nc1ccc(OC)cc1)c1csc(Nc2ccccc2)n1`, the z-score is 0.551. In the case of `Clc1cccc(-c2ccc(/C=N/n3cnnc3)o2)c1Cl`, the z-score was 8.91 (active). Take `Cc1cccc(C(=O)NNC(=O)c2ccccc2)c1`: the z-score was -0.0133.

With `COc1ccc2c(c1)c1ncn(CCN3CCNCC3)c(=O)c1n2C`, the z-score is -0.141.

Turning to `CCOC(=O)c1nnn(CC(=O)N2N=C(c3cc(C)ccc3C)CC2c2ccc(OC)cc2)c1C(=O)OCC` (stereo not drawn), the z-score stood at -0.378. In the case of `CCNC(=O)COc1ccc(Br)cc1Cl`, the z-score was 0.307. To `CC(=O)n1cc(Nc2ccccc2C(=O)O)c2ccccc21` belongs -1.18; to `CCOC(=O)N1CCN(C(=O)c2ccc3c(=O)n(CCC4=CCCCC4)c(=S)[nH]c3c2)CC1`, 0.221. Take `CCc1nc2ccccc2n1Cc1ccccc1OC`: the z-score was determined as -0.822. On to `CC(C)NC(=S)NC(=O)c1ccc(-c2ccccc2)cc1`, for which the z-score was 0.201. Compound `Cn1c(SCCOc2cccc(Cl)c2)nnc1-c1ccncc1` displayed a z-score of -0.17. Regarding `Cc1cccc(C(=O)NCCc2nnc(SCC(=O)Nc3nc(C)cs3)n2C)c1`, the z-score was determined as 2.62. The same measure for `COCCSc1nnc(NC(=O)Cc2cccs2)s1`: 0.124; for `Cc1ccc(/C(O)=C2/C(=O)C(=O)N(CCN3CCOCC3)C2c2cccs2)cc1` (stereo not drawn): -0.157.

On to `Brc1ccc(-c2cn3ccccc3n2)s1`, for which the z-score was -0.391. Consider `CC(C)(C)NC(=O)C(=O)NNC(=O)COc1ccc(Br)cc1`, for which the z-score worked out at 1.89. Regarding `Cc1cccc(-n2c(O)c(/C=N/NC(=O)c3ccccc3Cl)c3ccccc3c2=O)n1`, the z-score was 5.65 (active). For the compound `COc1ccc(-c2nnc(NC(=O)c3cc(Cl)ccc3Cl)o2)cc1`, the z-score was 1.02. As to `N#Cc1c(-c2ccc(C(F)(F)F)cc2)cc(-c2ccccc2)[nH]c1=S`, the z-score is 1.24. `COc1ccc(NC(=O)c2ccco2)cc1NC(=O)c1ccc(Br)o1`: the z-score is -0.82.

On to `COC(=O)CSc1nnc(-c2cccnc2)n1-c1cccc(OC)c1`, for which the z-score is 0.978.

`O=C(O)C1C2C=CC(C2)C1C(=O)NCCc1cccc(Cl)c1` (stereo not drawn): the z-score was 6.03 (active). `CCn1c(=NC(=O)CSC(C)=O)sc2cc(F)ccc21`: the z-score was 0.658.

Consider `O=C(O)CCCCCN1C(=O)/C(=C/c2ccncc2)SC1=S`, for which the z-score came out at -0.0629. With `CCOC(=O)C(NC(=O)c1ccccc1)(OCc1ccc(F)cc1)C(F)(F)F` (stereo not drawn), the z-score was 0.14. `C=CCn1c(CCNC(=O)c2cccs2)nnc1SCC(=O)c1ccc(Cl)cc1`: the z-score is -0.334. The same measure for `CC1=NN(C(N)=S)C(=O)C1N=Nc1ccc(C)cc1C` (stereo not drawn): 13.2 (active); for `O=C(CN1CCCCCCC1)N/N=C/c1ccc(F)cc1F`: -0.63. As to `CCC(=O)Nc1ccc(N2CCN(Cc3ccccc3)CC2)cc1`, the z-score was 0.042. Turning to `CC1CN(C(=O)C2CCCC2)C(C)CN1C(=O)C1CCCC1` (stereo not drawn), the z-score is 0.888. `CCN1CCN(C(=O)C2CCN(C(=O)c3cc4sccc4n3CC)CC2)CC1` gave a z-score of 2.56.

Take `O=C1OCCC1Sc1nnc(-c2ccccc2)o1` (stereo not drawn): the z-score is -0.134. As to `Cc1ccc(C(C)(C)C)c(OCCCCN2CCCC2)c1`, the z-score was 0.658. As to `Cc1ccc(C(=O)O)cc1S(=O)(=O)N1CCCC1`, the z-score turned out to be 2.05.

With `CSc1nc(-c2ccccc2)[nH]c(=S)c1C(C)=O`, the z-score is 7.43 (active).

As to `COC(=O)N/N=C1\CCCc2ccccc21`, the z-score was -0.137. Take `CCN(CC)C(=O)Oc1ccc2cc(Br)ccc2c1`: the z-score was 0.935. As to `Cc1ccc(-c2nc3cnccn3c2Nc2ccccc2)o1`, the z-score was -0.467. With `CCCCCCCCc1nc(=S)[nH][nH]1`, the z-score was 15.3 (active). For the compound `O=C(NCc1ccco1)c1cccc(S(=O)(=O)N2CCc3ccccc32)c1`, the z-score was -0.341.

With `O=S(=O)(c1ccccc1)N1CCN(C(=S)Nc2ccc(F)cc2)CC1`, the z-score is 3.37 (active). `Cc1c(C(=O)NCCc2ccc3c(c2)OCCO3)oc2ccccc12`: the z-score is -0.63. For the compound `O=C(NCc1cccnc1)c1cccc(C(F)(F)F)c1`, the z-score amounted to -0.793. Consider `Cc1ccc(CNC(=O)C(=O)NCCC2=CCCCC2)cc1`, for which the z-score is -0.102. In turn, `CCn1c(SCC(=O)N2CCC(C(N)=O)(N3CCCCC3)CC2)nnc1-c1ccccc1` displayed a z-score of 2.65. As to `O=C(N/N=C\c1cc(Br)c(Br)o1)c1cncc(Br)c1`, the z-score was 9.73 (active). To `Clc1ccc(CNCCC2=CCCCC2)cc1` belongs 2.27; to `O=C(N/N=C/C1CCCCC1)c1cc(Cl)ccc1O`, 0.618; to `c1ccc(N2CCN(c3c4c(nc5ncnn35)CCC4)CC2)cc1`, -0.139. `COc1ccc(NC(=O)C23CCC(C)(C(=O)O2)C3(C)C)cc1` (stereo not drawn) registered a z-score of 0.0605.

As to `CCOCCCn1c(SCC(=O)NC(C)C)nc2ccccc2c1=O`, the z-score was 0.328. `CC1CCCCN1C/C=C/c1ccccc1[N+](=O)[O-]` (stereo not drawn) came in with a z-score of -0.203. For the compound `O=C(CN1C(=O)CCS(=O)(=O)c2ccccc21)Nc1cccc(F)c1`, the z-score is -0.608.

For the compound `O=C(CNC(=S)NC(=O)c1cccs1)c1ccccc1`, the z-score is 6.19 (active). Compound `N#C/C(=C\c1ccc(OC(=O)c2ccccn2)cc1)C(N)=O` registered a z-score of -0.197. On to `C=CCn1c(=S)[nH]c2ccccc2c1=O`, for which the z-score was 13.6 (active). On to `COc1ccccc1C(OC(=O)c1cccs1)C(=O)NCC1CCCO1` (stereo not drawn), for which the z-score was determined as -0.383.

For the compound `CCCn1nc(-c2ccccc2)c2nc3ccccc3nc21`, the z-score worked out at 0.0864. The same measure for `O=C(Nc1nnc(-c2ccc(Cl)cc2)o1)C1=COCCO1`: 2.01; for `CC(=O)c1ccc(Sc2ccc(C(C)=O)cc2)cc1`: -0.316. On to `Cc1cc(C)nc(Sc2ccc(/C=C(\C#N)C(=O)Nc3ccccc3)o2)n1`, for which the z-score was -0.125. Consider `CCOC(=O)C1C(=O)C=C(c2ccc(C)cc2)CC1c1ccco1` (stereo not drawn), for which the z-score is -0.0925.

As for `O=C(CCC(=O)N1CCc2ccccc21)N1CCc2ccccc21`, the z-score was -0.329. Take `COc1ccc(/C=N/NC(=O)c2ccccc2O)cc1CSc1ccccn1`: the z-score was determined as 0.779. Regarding `CCOc1ccc(C(=O)OCCN(CC)CC)cc1`, the z-score is 0.374. As for `O=C(CNC(=O)c1ccccc1F)N/N=C/c1cc(Br)ccc1OC(=O)/C=C/c1ccco1`, the z-score was -0.338. For the compound `CNc1ccccc1-n1ccc(-c2ccccc2)n1`, the z-score is 1.11. In the case of `O=C(Nc1ccc2c(c1)OCCO2)NC12CC3CC(CC(C3)C1)C2`, the z-score came to 2.32. `CC1CCN(CCCCOc2ccccc2Br)CC1`: the z-score was -0.0355.

For `COc1cc(NC(=O)CS(=O)(=O)c2ccccc2)cc(OC)c1OC`, the z-score is 1.2. The compound `COc1ccc(C(=O)C(OC(=O)c2ccccc2Cl)c2ccccc2)cc1` (stereo not drawn) registered a z-score of -0.172.

Consider `Cc1ccc2cccc(N=Cc3c(C)[nH]n(-c4ccccc4)c3=O)c2n1`, for which the z-score came out at 0.282. On to `CC(=O)c1c(C)[nH]c(C(=O)Nc2ccc(Cl)c(S(=O)(=O)N3CCOCC3)c2)c1C`, for which the z-score is 1.6. The compound `CC(CC(=O)Nc1ccncc1)c1ccccc1` (stereo not drawn) registered a z-score of 0.044. The same measure for `CCCCn1c(SCC(=O)Nc2cc(C)on2)nc2ccccc2c1=O`: -1.45; for `Fc1ccc(/C=N/n2c(-c3cccs3)n[nH]c2=S)cc1`: 4.92 (active).

Regarding `O=C(/C=C/c1cccc2ccccc12)NCCC1=CCCCC1`, the z-score turned out to be -0.101.

For `O=c1[nH]c2cc3c(cc2cc1C(c1nnnn1C1CCCCC1)N1CCSCC1)OCCO3` (stereo not drawn), the z-score is 0.278.

The compound `COC(=O)COc1cc(Br)c(/C=C2/SC(=O)N(CC(=O)N3CCCC3)C2=O)cc1OC` gave a z-score of 0.0962. For `COc1ccc(-c2nc(NC(=O)CSc3nnc4ccccn34)ns2)cc1`, the z-score is -0.0274. Turning to `CC(=O)/C=C(\C)Nc1ccc(-c2cnc(-c3ccccc3)o2)cc1`, the z-score is 0.0863. With `CCn1c(-c2csc3c2CCCC3)n[nH]c1=S`, the z-score was -0.181. For the compound `Cc1[nH]nc2c1C(c1ccccc1F)NC2=O` (stereo not drawn), the z-score was 2.74. For `CCn1c(SCC(N)=O)nc2c(c1=O)C1(CCCC1)Cc1ccccc1-2`, the z-score is 5.27 (active). To `CCOC(=O)C1CCCN(C(=O)c2ccccc2SCCOC)C1` (stereo not drawn) belongs 0.188; to `CCOCCn1c(=NC(=O)c2cc3ccccc3oc2=O)sc2cc(S(N)(=O)=O)ccc21`, -0.105.

These data come from PubChem BioAssay AID488969 (Vanderbilt High Throughput Screening Facility, 2010).
